# Where “and” joins values, the source holds several entries; their conditions need not be identical. Equal entries are not always repeated. Among all 5,500 compounds or so, about 2,000 (36%) were called active. Inconclusive results (about 18%) are left out. No stated cut-off is given here; in the data, active means normalized growth mostly below about 0.91 (no sharp cut-off); inconclusive means no clear call, values can overlap the other calls; inactive means mostly above about 0.92. The list shows a part of the results. A structure can be active in one record and inactive in another.
# Test: chemical genetic growth profiling, strain panel (AID 1159580);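 further: tested at 20 µM; growth read once vehicle control cultures reached saturation at 30 °C; 1 = growth at the plate median or of vehicle wells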
# Conditions: S. cerevisiae deletion strains, growth OD
smiles,measurement,setting,value
O=c1cc(-c2ccccc2)oc2cc(O)cc(O)c12,normalized growth,"locus YAL013W, strain DEP1, stronger effect = lower value",0.956 (inactive)
same,normalized growth,"locus YAL021C, strain ccr4, stronger effect = lower value",0.968 (inactive) and 0.933 (inactive)
same,normalized growth,"locus YAL026C, strain drs2, stronger effect = lower value",0.911 (inactive) and 0.786 (active)
same,normalized growth,"locus YAL030W, strain snc1, stronger effect = lower value",0.943 (inactive) and 0.913 (active)
same,normalized growth,"locus YBL061C, strain skt5, stronger effect = lower value",0.904 (active)
same,normalized growth,"locus YBR009C, strain hhf1, stronger effect = lower value",0.915 (inactive) and 0.773 (active)
same,normalized growth,"locus YBR021W, strain FUR4, stronger effect = lower value",1.01 (inactive)
same,normalized growth,"locus YBR023C, strain chs3, stronger effect = lower value",1.01 (inactive) and 0.851 (active)
same,normalized growth,"locus YBR171W, strain sec66, stronger effect = lower value",0.953 (inactive) and 0.858 (active)
same,normalized growth,"locus YBR229C, strain ROT2, stronger effect = lower value",0.993 (inactive)
same,normalized growth,"locus YBR231C, strain swc5, stronger effect = lower value",0.938 (inactive) and 0.875 (active)
same,normalized growth,"locus YBR279W, strain paf1, stronger effect = lower value",0.947 (inactive) and 0.922 (active)
same,normalized growth,"locus YCL011C, strain gbp2, stronger effect = lower value",0.937 (inactive) and 0.86 (active)
same,normalized growth,"locus YCL016C, strain dcc1, stronger effect = lower value",1.07 (inactive) and 0.875 (active)
same,normalized growth,"locus YCL029C, strain bik1, stronger effect = lower value",0.911 (inactive)
same,normalized growth,"locus YCL061C, strain MRC1, stronger effect = lower value",0.951 (inactive) and 0.802 (active)
same,normalized growth,"locus YCL069W, strain vba3, stronger effect = lower value",0.978 (inactive) and 0.896 (active)
same,normalized growth,"locus YCR088W, strain abp1, stronger effect = lower value",0.957 (inactive) and 0.923 (inactive)
same,normalized growth,"locus YDL005C, strain med2, stronger effect = lower value",0.961 (inactive) and 0.958 (inactive)
same,normalized growth,"locus YDL035C, strain GPR1, stronger effect = lower value",0.919 (inactive)
same,normalized growth,"locus YDL040C, strain nat1, stronger effect = lower value",1.02 (inactive) and 0.916 (active)
same,normalized growth,"locus YDL074C, strain BRE1, stronger effect = lower value",0.87 (inactive)
same,normalized growth,"locus YDL101C, strain DUN1, stronger effect = lower value",0.987 (inactive)
same,normalized growth,"locus YDL134C, strain PPH21, stronger effect = lower value",0.954 (inactive)
same,normalized growth,"locus YDL185W, strain tfp1, stronger effect = lower value",0.946 (inactive)
same,normalized growth,"locus YDL192W, strain arf1, stronger effect = lower value",0.919 (inactive)
same,normalized growth,"locus YDR001C, strain nth1, stronger effect = lower value",0.96 (inactive) and 0.917 (active)
same,normalized growth,"locus YDR069C, strain doa4, stronger effect = lower value",0.926 (inactive) and 0.919 (inactive)
same,normalized growth,"locus YDR101C, strain arx1, stronger effect = lower value",0.921 (inactive)
same,normalized growth,"locus YDR137W, strain rgp1, stronger effect = lower value",0.675 (active) and 0.533 (active)
same,normalized growth,"locus YDR150W, strain NUM1, stronger effect = lower value",0.973 (inactive)
same,normalized growth,"locus YDR159W, strain sac3, stronger effect = lower value",0.853 (active) and 0.785 (active)
same,normalized growth,"locus YDR162C, strain NBP2, stronger effect = lower value",0.92 (inactive)
same,normalized growth,"locus YDR195W, strain ref2",0.986 (inactive) and 1.15 [resistant] (active)
same,normalized growth,"locus YDR297W, strain sur2, stronger effect = lower value",0.946 (inactive) and 0.907 (active)
same,normalized growth,"locus YDR318W, strain mcm21, stronger effect = lower value",0.902 (active)
same,normalized growth,"locus YDR334W, strain swr1, stronger effect = lower value",0.954 (inactive) and 0.887 (active)
same,normalized growth,"locus YDR335W, strain msn5, stronger effect = lower value",0.957 (inactive) and 0.88 (active)
same,normalized growth,"locus YDR388W, stronger effect = lower value",0.914 (active)
same,normalized growth,"locus YDR392W, strain spt3, stronger effect = lower value",0.595 (active) and 0.401 (active)
same,normalized growth,"locus YDR502C, strain sam2, stronger effect = lower value",0.922 (inactive)
same,normalized growth,"locus YEL003W, strain gim4, stronger effect = lower value",0.952 (inactive) and 0.809 (active)
same,normalized growth,"locus YEL037C, strain rad23, stronger effect = lower value",0.941 (inactive) and 0.911 (active)
same,normalized growth,"locus YEL061C, strain CIN8 (second series), stronger effect = lower value",0.961 (inactive) and 0.888 (active)
same,normalized growth,"locus YEL061C, strain CIN8, stronger effect = lower value",0.967 (inactive)
same,normalized growth,"locus YER015W, strain faa2, stronger effect = lower value",0.936 (inactive) and 0.867 (active)
same,normalized growth,"locus YER016W, strain bim1, stronger effect = lower value",1.07 (inactive) and 0.92 (active)
same,normalized growth,"locus YER110C, stronger effect = lower value",0.945 (inactive)
same,normalized growth,"locus YER111C, strain swi4, stronger effect = lower value",0.97 (inactive) and 0.951 (inactive)
same,normalized growth,"locus YER155C, strain BEM2 (second series), stronger effect = lower value",0.686 (active) and 0.499 (active)
same,normalized growth,"locus YER155C, strain BEM2, stronger effect = lower value",0.969 (inactive)
same,normalized growth,"locus YER167W, strain BCK2, stronger effect = lower value",0.928 (inactive)
same,normalized growth,"locus YFR010W, strain ubp6, stronger effect = lower value",0.931 (inactive) and 0.919 (inactive)
same,normalized growth,"locus YGL078C, strain dbp3, stronger effect = lower value",0.957 (inactive)
same,normalized growth,"locus YGL086W, strain mad1, stronger effect = lower value",0.853 (active)
same,normalized growth,"locus YGL167C, strain pmr1, stronger effect = lower value",0.924 (inactive) and 0.87 (active)
same,normalized growth,"locus YGL173C, strain kem1, stronger effect = lower value",0.858 (active) and 0.891 (active)
same,normalized growth,"locus YGL227W, strain vid30, stronger effect = lower value",0.952 (inactive) and 0.909 (active)
same,normalized growth,"locus YGL240W, strain doc1, stronger effect = lower value",0.797 (active) and 0.631 (active)
same,normalized growth,"locus YGL248W, strain PDE1, stronger effect = lower value",0.949 (inactive)
same,normalized growth,"locus YGL253W, strain hxk2, stronger effect = lower value",0.941 (inactive) and 0.855 (active)
same,normalized growth,"locus YGR078C, strain PAC10, stronger effect = lower value",0.858 (inactive)
same,normalized growth,"locus YGR135W, strain pre9, stronger effect = lower value",0.879 (active)
same,normalized growth,"locus YGR229C, strain SMI1, stronger effect = lower value",0.802 (active)
same,normalized growth,"locus YGR252W, strain gcn5, stronger effect = lower value",0.762 (active)
same,normalized growth,"locus YHR013C, strain ard1, stronger effect = lower value",1.06 (inactive) and 1.1 (inactive)
same,normalized growth,"locus YHR027C, strain rpn1, stronger effect = lower value",0.95 (inactive) and 0.901 (active)
same,normalized growth,"locus YHR030C, strain SLT2, stronger effect = lower value",0.967 (inactive) and 0.884 (inactive)
same,normalized growth,"locus YHR079C, strain IRE1 (second series), stronger effect = lower value",0.92 (active)
same,normalized growth,"locus YHR079C, strain IRE1, stronger effect = lower value",0.862 (inactive)
same,normalized growth,"locus YHR094C, strain hxt1, stronger effect = lower value",0.964 (inactive)
same,normalized growth,"locus YHR129C, strain ARP1, stronger effect = lower value",0.992 (inactive)
same,normalized growth,"locus YHR142W, strain chs7, stronger effect = lower value",0.889 (inactive) and 0.702 (active)
same,normalized growth,"locus YHR200W, strain rpn10, stronger effect = lower value",0.91 (active)
same,normalized growth,"locus YIL066C, strain RNR3, stronger effect = lower value",0.959 (inactive)
same,normalized growth,"locus YIL073C, strain SPO22, stronger effect = lower value",0.854 (inactive)
same,normalized growth,"locus YIL125W, strain kgd1, stronger effect = lower value",0.955 (inactive)
same,normalized growth,"locus YIR030C, strain dcg1, stronger effect = lower value",0.944 (inactive)
same,normalized growth,"locus YJL092W, strain hpr5, stronger effect = lower value",0.954 (inactive) and 0.91 (active)
same,normalized growth,"locus YJL095W, strain BCK1 (second series), stronger effect = lower value",0.942 (inactive) and 0.879 (active)
same,normalized growth,"locus YJL095W, strain BCK1, stronger effect = lower value",0.825 (inactive) and 0.889 (inactive)
same,normalized growth,"locus YJL115W, strain asf1, stronger effect = lower value",0.954 (inactive) and 0.904 (active)
same,normalized growth,"locus YJL129C, strain trk1, stronger effect = lower value",0.816 (active) and 0.603 (active)
same,normalized growth,"locus YJL134W, strain LCB3, stronger effect = lower value",0.991 (inactive)
same,normalized growth,"locus YJL154C, strain vps35, stronger effect = lower value",0.97 (inactive) and 0.918 (active)
same,normalized growth,"locus YJL164C, strain tpk1, stronger effect = lower value",0.909 (active) and 0.811 (active)
same,normalized growth,"locus YJL166W, strain qcr8, stronger effect = lower value",0.891 (active) and 0.741 (active)
same,normalized growth,"locus YJL168C, strain set2, stronger effect = lower value",0.948 (inactive)
same,normalized growth,"locus YJL187C, strain SWE1 (second series), stronger effect = lower value",0.939 (inactive)
same,normalized growth,"locus YJL187C, strain SWE1, stronger effect = lower value",0.952 (inactive) and 0.902 (active)
same,normalized growth,"locus YJR043C, strain POL32, stronger effect = lower value",0.899 (inactive)
same,normalized growth,"locus YJR066W, strain TOR1, stronger effect = lower value",0.883 (inactive)
